# Measured potencies and affinities stand elsewhere. Values without a mark were called inactive. The rule behind the calls is not given here.
# Assay: A549 cell cytotoxicity, dose response, cytotoxicity control, plate reader, cherry-pick, antagonist series (AID 743412);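 note: 0% = neutral control wells and -100% = positive control wells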
# Conditions: series mostly up to 26 µM; activity change, negative = cytotoxicity: at the top concentration
row,SMILES,"activity change, negative = cytotoxicity"
1,CCc1nnc2cccc(Cl)n12,4.82%
2,C[C@@H]1CN([C@@H](C)CO)C(=O)c2cccc(NC(=O)Nc3ccc(C(F)(F)F)cc3)c2O[C@H]1CN(C)C(=O)Nc1cccc2ccccc12,-3.89%
3,C[C@H](CO)N1C[C@H](C)[C@H](CN(C)C(=O)Nc2ccc(F)cc2)OCCCC[C@H](C)Oc2ccc(NC(=O)NC3CCCCC3)cc2C1=O,-13.2%
4,Cc1ccc(S(=O)(=O)N2[C@@H](CO)CO[C@H]2CC(=O)OCc2ccccc2)cc1,75.5%
5,COc1ccc(-c2noc(CCC(=O)N3CCN(c4ccc(Cl)cc4)CC3)n2)cc1,66.4%
6,O=C(Cc1ccccc1Cl)Nc1cccnc1,4.42%
7,COc1ccc(NC(=O)Nc2ccc3c(c2)CC(=O)N([C@@H](C)CO)C[C@@H](C)[C@H](CN(C)Cc2ccncc2)O3)cc1,-9.25%
8,Cc1noc(C)c1S(=O)(=O)Nc1cccc2c1O[C@H](CN(C)C(=O)Nc1ccc(F)cc1)[C@H](C)CN([C@H](C)CO)C2=O,17.4%
9,COc1ccccc1CNS(=O)(=O)c1ccc(N2CCCC2)cc1Br,19.3%
10,Cc1ccc(NC(=O)c2ncn(CC(=O)NCc3ccc4[nH]ccc4c3)n2)cc1C,-7.61%
11,CC(=O)c1c(C)[nH]c(C(=O)CN2C(=O)NC(C)(c3ccc(C)cc3)C2=O)c1C (stereo not given),15%
12,C[C@@H]1CN([C@H](C)CO)C(=O)c2c(c3ccccc3n2C)-c2ccccc2CO[C@H]1CN(C)S(=O)(=O)c1cn(C)cn1,-2.27% [at 23.5 µM]
13,C[C@H]1CCCCO[C@H](CN(C)C(=O)Nc2cccc3ccccc23)[C@@H](C)CN([C@@H](C)CO)C(=O)c2cc(NS(=O)(=O)c3cn(C)cn3)ccc2O1,11.6%
14,CCN(C(=O)COC(=O)C12CC3CC(CC(O)(C3)C1)C2)c1c(N)n(Cc2ccccc2)c(=O)[nH]c1=O,-5.26%
15,O=C(NCc1ccc(F)cc1)c1cc(C2CCCCN2S(=O)(=O)c2cccs2)on1 (stereo not given),-5.46%
16,COc1ccc2c3c([nH]c2c1)[C@H](CO)N(C(C)=O)CC31CCN(C(=O)CN2CCOCC2)CC1,83%
17,O=C(CC1CS(=O)(=O)CC1CC(=O)Nc1ccc2c(c1)OCCO2)Nc1ccc2c(c1)OCCO2 (stereo not given),7.57%
18,N#C[C@H]1[C@@H](c2ccc(C3=CCCCC3)cc2)[C@H](CO)N1C(=O)c1ccccn1,13.3%
19,C[C@@H]1CN([C@@H](C)CO)C(=O)c2cc(NS(C)(=O)=O)ccc2O[C@@H](C)CCCCO[C@@H]1CN(C)Cc1ccc(C(F)(F)F)cc1,-2.61%
20,CCOC(=O)C(C)N1c2cccc3cccc(c23)S1(=O)=O (stereo not given),-10%

row,SMILES,"activity change, negative = cytotoxicity"
1,C[C@H](CO)N1C[C@H](C)[C@@H](CN(C)CC2CCOCC2)Oc2ncc(Br)cc2C1=O,0.128%
2,O=C(NCc1ccco1)c1cc(NS(=O)(=O)c2cccc([N+](=O)[O-])c2)ccc1O,5.22%
3,O=S1(=O)CCOC[C@H](CC2CCCCC2)N1Cc1ccccc1F,4.09%
4,Cc1cc(Cl)ccc1OCCCC(=O)Nc1cc(S(=O)(=O)N2CCOCC2)ccc1N1CCOCC1,0.867%
5,CCn1cc(S(=O)(=O)Nc2cccnc2)cn1,-6.72%
6,O=S(=O)(Nc1ccc(O)c2ccccc12)c1ccc(OC(F)(F)F)cc1,-5.92%
7,CC(C)NC(=O)Nc1ccc2c(c1)C(=O)N([C@H](C)CO)C[C@@H](C)[C@H](CN(C)S(C)(=O)=O)OCCCC[C@H](C)O2,16.1%
8,O=C(c1ccc(F)cc1)N1CC(=O)N2[C@@H](CO)[C@@H](c3ccc(C#CC4CCCC4)cc3)[C@@H]2C1,-11.3%
9,O=C(NCCOc1ccccc1)[C@@H]1CCCN1C(=O)c1cccs1,2.03%
10,CCOC(=O)Nc1ccc(N2CCOCC2)c(S(=O)(=O)Nc2ccc(Cl)cc2)c1,19.4% [at 6 µM]
11,Cc1ccnc(N2C(=O)c3ccccc3C2Nc2ccc3c(c2)OCCO3)c1 (stereo not given),5.87%
12,CC(C)c1ccc(NC(=O)N2CCN(S(=O)(=O)c3ccccc3)CC2)cc1,-2.31%
13,Cn1cnc(S(=O)(=O)N2C[C@@H](O)COC[C@H]3O[C@H](CC(=O)NC4CCCC4)CC[C@@H]32)c1,34.3%
14,O=C(Nc1cc(S(=O)(=O)Nc2ccccc2Cl)ccc1O)c1ccc(F)cc1F,78.2%
15,CO[C@H]1CN(C)C(=O)c2ccc(NC(=O)C3CC3)cc2OC[C@@H](C)N(C(=O)Cc2ccccn2)C[C@H]1C,2.67%
16,COc1ccc(N(CC(=O)NCc2cccs2)S(=O)(=O)c2ccc(C(C)=O)cc2)cc1,-5.5%
17,COCC#Cc1ccc2c(c1)O[C@H](CN(C)S(=O)(=O)c1cccc(F)c1)[C@@H](C)CN([C@H](C)CO)S2(=O)=O,-7.62%
18,Cc1cccn2c(CNCC3(c4ccccc4)CCCC3)c(C(=O)N3CCOCC3)nc12,-11.5%
19,CCOC(=O)C1=CCN(S(=O)(=O)c2ccccc2C)C1c1cccc(C)c1 (stereo not given),-0.622%
20,C[C@H](CO)N1C[C@H](C)[C@@H](CN(C)S(=O)(=O)c2cccs2)Oc2c(cccc2N(C)C)C1=O,21.8% [at 12 µM]
